The target in assay [1] is Myc proto-oncogene protein (Homo sapiens) (UniProt P01106). The assay can be described thus: ATG_Myc_CIS: Attagene CIS-FACTORIAL HepG2 Assay for human Myelocytomatosis (Myc) Proto-Oncogene Transcription Factor (AID 2282990). Particulars: HepG2, Attagene cis-reporter transcription factor activity; actives raise or lower the signal. In outline:
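Transiently transfected HepG2 cells bearing cis-promoter reporter units for endogenous transcription factors; 24 h exposure. Reporter mRNA measured by RT-PCR, 6-FAM primer extension, HpaI cut and capillary electrophoresis; bidirectional fit relative to DMSO.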

Assay [2] is described as follows: ATG_NF_kB_CIS: Attagene CIS-FACTORIAL HepG2 Assay for human Nuclear Factor Kappa B (NF-kB) (AID 2282991). Particulars: HepG2 Attagene cis-factorial NF-kB reporter mRNA; actives raise or lower the signal. In short, it runs like this:
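Fluorescence of labelled RT-PCR products separated by capillary electrophoresis gives reporter mRNA levels from transfected HepG2 cells exposed 24 h; values are fitted in both directions relative to DMSO.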

Assay [3] in a line: ATG_NRF2_ARE_CIS: Attagene CIS-FACTORIAL HepG2 Assay for human Nuclear Factor Erythroid 2 Related Factor 2 (NFR2) response to Antioxidant Response Elements (ARE) (AID 2282992). The conditions noted are these: HepG2 Attagene ARE/NRF2 reporter, transcription factor activity; actives raise or lower the signal. In short, it runs like this:
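Transient MRTU transfection of HepG2; 24 h compound exposure; TriZol RNA, RT with oligo(dT), PCR, 6-FAM primer extension, HpaI cut, CE. Bidirectional fit vs DMSO.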

The nature of assay [4]: ATG_Oct_MLP_CIS: Attagene CIS-FACTORIAL HepG2 Assay for human Octamer-Binding Transcription Factor (Oct) (AID 2282993). Particulars: HepG2 Attagene cis-factorial Oct reporter, mRNA; actives raise or lower the signal. In outline: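 Transient MRTU transfection of HepG2 → 24 h compound treatment → RNA isolation, reverse transcription, PCR → 6-FAM primer extension, HpaI digest → capillary electrophoresis. Activity fitted both directions against DMSO.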

The target of assay [5] is human Peroxisome Proliferator-activated Receptor alpha (PPARa), PPARA (gene 5465) (UniProt Q07869). The assay can be described thus: ATG_PPARa_TRANS: Attagene TRANS-FACTORIAL HepG2 Assay for human Peroxisome Proliferator-activated Receptor alpha (PPARa) (AID 2283001; active = hit-call score of the fitted dose curve at least 0.9, where 1 is the maximum;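 for AC50: potency for gain of reporter signal over DMSO so agonist or activator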). In short, it runs like this:
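HepG2 cells transiently transfected with multiplexed GAL4-UAS reporters driven by exogenous chimeric NR-Gal4 proteins; reporter mRNA measured after 24 h dosing. Read-out by RT-PCR, 6-FAM labelling, HpaI digestion and capillary electrophoresis; gain of signal versus DMSO.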

Assay [6] has as its target Retinoic acid receptor alpha (Homo sapiens) (UniProt P10276). Put plainly: ATG_RARa_TRANS: Attagene TRANS-FACTORIAL HepG2 Assay for human Retinoic Acid Receptor alpha (RARa) (AID 2283005; active = hit-call score of the fitted dose curve at least 0.9, where 1 is the maximum). In short, it runs like this:
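HepG2 transiently transfected with multiplex GAL4-UAS reporter units including a human RARa–GAL4 chimera; 24 h compound exposure. Reporter mRNA quantified by RT-PCR, 6-FAM labeling and capillary electrophoresis; gain of signal versus DMSO.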

Assay [7] concerns the target Peroxisome proliferator-activated receptor gamma (Homo sapiens) (UniProt P37231). Put plainly: ATG_PPARg_TRANS: Attagene TRANS-FACTORIAL HepG2 Assay for human Peroxisome Proliferator-activated Receptor-gamma (PPARg) (AID 2283007; active = hit-call score of the fitted dose curve at least 0.9, where 1 is the maximum). In outline:
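Twenty-four hours after chemical dosing of transiently transfected HepG2 cells, isolated RNA was converted to cDNA, reporter sequences amplified and 6-FAM-labelled, then HpaI-digested and analysed by capillary electrophoresis. Signal increase against DMSO was fitted.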

Assay [8] deals with Nuclear receptor subfamily 1 group I member 2 (Homo sapiens) (UniProt O75469). The assay can be described thus: ATG_PXR_TRANS: Attagene TRANS-FACTORIAL HepG2 Assay for human Pregnane X Receptor (PXR) (AID 2283008; active = hit-call score of the fitted dose curve at least 0.9, where 1 is the maximum). In short, it runs like this: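 Read-out is fluorescence of labelled reporter cDNA fragments separated by capillary electrophoresis after RT-PCR and HpaI digestion. Source: HepG2 cells carrying PXR-GAL4/UAS reporter constructs, treated 24 h; activity fitted upward relative to DMSO.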

The target of assay [9] is Cellular tumor antigen p53 (Homo sapiens) (UniProt P04637). The assay can be described thus: ATG_p53_CIS: Attagene CIS-FACTORIAL HepG2 Assay for human p53 Transcription Factor (AID 2282994). The conditions noted are these: HepG2 p53 cis-element reporter, Attagene mRNA; actives raise or lower the signal. In short, it runs like this: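 HepG2, transient MRTU transfection (cis promoter elements, endogenous TFs); 24 h dosing; RNA isolation, RT-PCR, 6-FAM primer extension, HpaI digest, CE fluorescence; bidirectional fit vs DMSO.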

Assay [10] concerns the target human RAR-related Orphan Receptor beta (RORb), RORB (gene 6096) (UniProt Q92753). The assay can be described thus: ATG_RORb_TRANS: Attagene TRANS-FACTORIAL HepG2 Assay for human RAR-related Orphan Receptor beta (RORb) (AID 2283010; active = hit-call score of the fitted dose curve at least 0.9, where 1 is the maximum). In outline: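 HepG2 cells transiently transfected with GAL4-UAS reporter units expressing chimeric NR-Gal4 protein; reporter mRNA measured 24 h after dosing by RT-PCR, 6-FAM labelling and capillary electrophoresis. Gain-of-signal fitted relative to DMSO baseline.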

Assay [11] addresses human Retinoic Acid Receptor gamma (RARg), RARG (gene 5916) (UniProt P13631). The assay can be described thus: ATG_RARg_TRANS: Attagene TRANS-FACTORIAL HepG2 Assay for human Retinoic Acid Receptor gamma (RARg) (AID 2283009; active = hit-call score of the fitted dose curve at least 0.9, where 1 is the maximum). In short, it runs like this:
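HepG2 transiently transfected with GAL4-UAS reporter units and chimeric NR-Gal4 constructs; 24 h compound exposure. Reporter mRNA quantified by RT-PCR, FAM labeling, HpaI digestion and capillary electrophoresis; gain-of-signal versus DMSO.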

The nature of assay [12]: BSK_3C_TissueFactor: BioMAP Diversity Plus: 3C Assay for Tissue Factor Biomarker Activity (AID 2282997). The conditions noted are these: BioMAP 3C HUVEC, tissue factor biomarker readout; actives raise or lower the signal. In short, it runs like this: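 Primary human umbilical vein endothelial cells in the 3C system were exposed to test chemical for 24 h, then Tissue Factor measured by ELISA. Activity was fitted bidirectionally against DMSO as negative control and baseline.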

Assay [13] can be described thus: BSK_3C_uPAR: BioMAP Diversity Plus: 3C Assay for Urokinase-type plasminogen activator receptor (uPAR) Biomarker Activity (AID 2282998). Particulars: BioMAP 3C HUVEC, uPAR biomarker ELISA; actives raise or lower the signal. In short, it runs like this:
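ELISA readout of uPAR on human vascular endothelium (umbilical vein primary cells), taken 24 h after chemical dosing. Increases and decreases are both fitted relative to DMSO vehicle.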
A general note: ELISA stands for enzyme-linked immunosorbent assay.

Assay [14] is described as follows: BSK_3C_VCAM1: BioMAP Diversity Plus: 3C Assay for Vascular cell adhesion molecule 1 (VCAM1) Biomarker Activity (AID 2282999). Particulars: BioMAP 3C HUVEC, VCAM1 ELISA, cytokine-stimulated; actives raise or lower the signal. In outline:
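Human umbilical vein endothelial cells (3C system), biomarker read by ELISA 24 h after dosing; bidirectional fit against DMSO baseline. Cytotoxicity tracked by SRB total-protein staining in parallel cultures at biomarker time.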

The nature of assay [15]: BSK_4H_Eotaxin3: BioMAP Diversity Plus: 4H Assay for Eotaxin 3 Biomarker Activity (AID 2283000).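 Note: CCL26 protein level quantified by ELISA in parallel with SRB cytotoxicity check.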 The conditions noted are these: primary human endothelial cells (HUVEC); actives raise or lower the signal. In outline: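 HUVEC, 24 h post-dose, ELISA for Eotaxin-3/CCL26. Gain or loss of signal fitted bidirectionally vs DMSO baseline.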
Assay [16] can be described thus: BSK_3C_Proliferation: Cell Proliferation Assessment in the BioMAP Diversity Plus: 3C Assay (AID 2283006). Particulars: primary human endothelial cells (HUVEC). In short, it runs like this: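 Subconfluent HUVEC (3C system) cultured with chemical; relative cell number read at 48 h by sulforhodamine B total-protein staining (0.1% SRB after 10% TCA fixation, 560 nm). Bidirectional fit relative to DMSO.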

Assay [17] deals with human Retinoic Acid Receptor beta (RARb), RARB (gene 5915) (UniProt P10826). Put plainly: ATG_RARb_TRANS: Attagene TRANS-FACTORIAL HepG2 Assay for human Retinoic Acid Receptor beta (AID 2283004; active = hit-call score of the fitted dose curve at least 0.9, where 1 is the maximum). In short, it runs like this: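 HepG2 cells transiently transfected with multiplexed GAL4-UAS reporter units expressing chimeric NR–Gal4 fusions; 24 h compound exposure. Reporter mRNA quantified by RT-PCR, 6-FAM labelling, HpaI digestion and capillary electrophoresis; gain-of-signal fitted against DMSO baseline.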

Assay [18] addresses human RAR-related Orphan Receptor gamma (RORg), RORC (gene 6097) (UniProt P51449). The assay can be described thus: ATG_RORg_TRANS: Attagene TRANS-FACTORIAL HepG2 Assay for human RAR-related Orphan Receptor gamma (RORg) (AID 2283011; active = hit-call score of the fitted dose curve at least 0.9, where 1 is the maximum). In outline:
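Readout: reporter transcript induction (RT-PCR, fluorescent primer extension, capillary electrophoresis) after 24 h compound exposure of transiently transfected HepG2 cells carrying a RORg-Gal4 chimera and GAL4-UAS reporters; DMSO served as baseline, with increasing signal fitted.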

Assay [19] concerns the target human Peroxisome Proliferator-activated Receptor delta (PPARd), PPARD (gene 5467) (UniProt Q03181). Put plainly: ATG_PPARd_TRANS: Attagene TRANS-FACTORIAL HepG2 Assay for human Peroxisome Proliferator-activated Receptor delta (PPARd) (AID 2283002; active = hit-call score of the fitted dose curve at least 0.9, where 1 is the maximum). In outline:
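HepG2 cells transiently transfected with GAL4-UAS multiplexed reporter units driven by exogenous chimeric NR-GAL4 proteins; 24 h compound exposure. Reporter mRNA measured by RT-PCR, 6-FAM primer extension, HpaI digestion and capillary electrophoresis; gain of signal fitted relative to DMSO.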

Inconclusive results are not listed. Calls of active or inactive are those of the source. Rule for the calls, unless noted: active = hit-call score of the fitted dose curve at least 0.9, where 1 is the maximum; inactive = score below 0.9.

A word on the AC50: it is the concentration giving half of the maximal activity seen.

Sequence of Cellular tumor antigen p53 (Homo sapiens) (P04637 whole entry, looked up): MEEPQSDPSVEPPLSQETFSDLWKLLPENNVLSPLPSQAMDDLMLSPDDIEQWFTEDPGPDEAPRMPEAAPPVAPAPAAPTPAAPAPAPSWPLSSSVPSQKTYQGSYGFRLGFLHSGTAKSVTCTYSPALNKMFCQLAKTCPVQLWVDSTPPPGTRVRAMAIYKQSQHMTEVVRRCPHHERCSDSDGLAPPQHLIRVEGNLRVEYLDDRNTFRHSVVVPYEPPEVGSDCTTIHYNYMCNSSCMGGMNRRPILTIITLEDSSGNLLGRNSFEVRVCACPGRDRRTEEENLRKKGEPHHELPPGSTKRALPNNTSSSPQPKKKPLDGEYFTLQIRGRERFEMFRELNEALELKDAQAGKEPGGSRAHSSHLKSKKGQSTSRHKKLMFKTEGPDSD
Sequence of human Peroxisome Proliferator-activated Receptor alpha (PPARa), PPARA (gene 5465) (Q07869 whole entry, looked up, the tested form may be a part): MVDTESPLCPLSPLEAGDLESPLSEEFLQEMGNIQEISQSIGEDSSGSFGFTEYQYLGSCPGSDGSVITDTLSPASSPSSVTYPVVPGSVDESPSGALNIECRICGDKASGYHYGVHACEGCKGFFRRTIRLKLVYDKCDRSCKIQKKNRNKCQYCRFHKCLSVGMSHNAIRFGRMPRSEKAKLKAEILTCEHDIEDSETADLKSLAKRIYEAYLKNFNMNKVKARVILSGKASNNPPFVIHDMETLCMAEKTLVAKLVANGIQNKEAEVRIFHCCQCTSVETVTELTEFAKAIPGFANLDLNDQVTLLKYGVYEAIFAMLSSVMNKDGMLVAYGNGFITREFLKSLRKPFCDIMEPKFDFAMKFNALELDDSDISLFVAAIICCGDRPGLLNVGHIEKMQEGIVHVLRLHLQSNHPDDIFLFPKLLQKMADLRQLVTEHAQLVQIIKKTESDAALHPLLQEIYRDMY
Sequence of human Retinoic Acid Receptor beta (RARb), RARB (gene 5915) (P10826 whole entry, looked up, the tested form may be a part): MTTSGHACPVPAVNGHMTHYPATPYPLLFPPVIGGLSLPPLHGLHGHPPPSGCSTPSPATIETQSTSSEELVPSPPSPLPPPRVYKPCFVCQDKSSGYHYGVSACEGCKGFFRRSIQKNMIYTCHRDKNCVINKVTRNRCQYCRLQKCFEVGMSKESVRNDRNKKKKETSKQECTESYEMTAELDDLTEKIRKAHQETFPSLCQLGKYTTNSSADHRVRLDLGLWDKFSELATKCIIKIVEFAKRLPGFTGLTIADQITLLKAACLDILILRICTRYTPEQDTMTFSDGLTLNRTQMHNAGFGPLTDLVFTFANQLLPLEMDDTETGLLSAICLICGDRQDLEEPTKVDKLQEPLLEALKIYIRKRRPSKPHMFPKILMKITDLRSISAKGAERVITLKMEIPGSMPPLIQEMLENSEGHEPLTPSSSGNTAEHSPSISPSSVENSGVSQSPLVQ
Sequence of Nuclear receptor subfamily 1 group I member 2 (Homo sapiens) (O75469 whole entry, looked up, the tested form may be a part): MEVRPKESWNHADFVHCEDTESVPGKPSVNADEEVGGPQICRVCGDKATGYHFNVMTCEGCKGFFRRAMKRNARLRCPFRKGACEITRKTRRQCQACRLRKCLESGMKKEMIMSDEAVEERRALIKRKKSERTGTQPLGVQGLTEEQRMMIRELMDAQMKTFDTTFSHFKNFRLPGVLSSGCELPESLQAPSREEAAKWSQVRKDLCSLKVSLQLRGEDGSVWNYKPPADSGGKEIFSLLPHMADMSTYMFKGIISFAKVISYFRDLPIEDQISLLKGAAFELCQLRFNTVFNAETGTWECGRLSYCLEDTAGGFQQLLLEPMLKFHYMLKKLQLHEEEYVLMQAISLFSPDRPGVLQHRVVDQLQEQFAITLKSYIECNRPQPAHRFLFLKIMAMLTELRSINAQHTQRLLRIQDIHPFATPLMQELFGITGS
Sequence of human RAR-related Orphan Receptor beta (RORb), RORB (gene 6096) (Q92753 whole entry, looked up, the tested form may be a part): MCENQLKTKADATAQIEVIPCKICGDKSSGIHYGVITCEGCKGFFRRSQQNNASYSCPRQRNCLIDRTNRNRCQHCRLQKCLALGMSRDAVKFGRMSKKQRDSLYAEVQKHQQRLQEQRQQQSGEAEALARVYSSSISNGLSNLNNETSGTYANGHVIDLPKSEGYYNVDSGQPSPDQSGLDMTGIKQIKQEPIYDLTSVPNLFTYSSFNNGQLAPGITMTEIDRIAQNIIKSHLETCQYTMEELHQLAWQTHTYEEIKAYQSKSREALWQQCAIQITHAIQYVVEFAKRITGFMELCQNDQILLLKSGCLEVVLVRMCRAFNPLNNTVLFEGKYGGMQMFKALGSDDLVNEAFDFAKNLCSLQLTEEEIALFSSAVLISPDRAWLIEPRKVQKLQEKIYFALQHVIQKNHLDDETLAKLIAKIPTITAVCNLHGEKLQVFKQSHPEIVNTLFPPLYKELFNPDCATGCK
Sequence of human RAR-related Orphan Receptor gamma (RORg), RORC (gene 6097) (P51449 whole entry, looked up, the tested form may be a part): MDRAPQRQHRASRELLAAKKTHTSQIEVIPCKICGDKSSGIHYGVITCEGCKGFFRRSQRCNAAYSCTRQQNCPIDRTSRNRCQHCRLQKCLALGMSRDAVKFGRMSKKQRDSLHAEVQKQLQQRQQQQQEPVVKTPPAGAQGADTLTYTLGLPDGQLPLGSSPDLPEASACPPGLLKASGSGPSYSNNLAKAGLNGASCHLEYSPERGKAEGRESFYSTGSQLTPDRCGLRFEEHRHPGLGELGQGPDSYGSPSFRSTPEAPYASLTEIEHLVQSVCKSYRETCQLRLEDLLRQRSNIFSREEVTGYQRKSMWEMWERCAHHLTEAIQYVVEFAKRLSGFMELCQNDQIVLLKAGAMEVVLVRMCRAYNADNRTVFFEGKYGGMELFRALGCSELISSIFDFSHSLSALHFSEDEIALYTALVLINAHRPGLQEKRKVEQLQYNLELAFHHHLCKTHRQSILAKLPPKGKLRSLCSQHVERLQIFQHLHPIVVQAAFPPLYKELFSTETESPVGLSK
Sequence of Peroxisome proliferator-activated receptor gamma (Homo sapiens) (P37231 whole entry, looked up): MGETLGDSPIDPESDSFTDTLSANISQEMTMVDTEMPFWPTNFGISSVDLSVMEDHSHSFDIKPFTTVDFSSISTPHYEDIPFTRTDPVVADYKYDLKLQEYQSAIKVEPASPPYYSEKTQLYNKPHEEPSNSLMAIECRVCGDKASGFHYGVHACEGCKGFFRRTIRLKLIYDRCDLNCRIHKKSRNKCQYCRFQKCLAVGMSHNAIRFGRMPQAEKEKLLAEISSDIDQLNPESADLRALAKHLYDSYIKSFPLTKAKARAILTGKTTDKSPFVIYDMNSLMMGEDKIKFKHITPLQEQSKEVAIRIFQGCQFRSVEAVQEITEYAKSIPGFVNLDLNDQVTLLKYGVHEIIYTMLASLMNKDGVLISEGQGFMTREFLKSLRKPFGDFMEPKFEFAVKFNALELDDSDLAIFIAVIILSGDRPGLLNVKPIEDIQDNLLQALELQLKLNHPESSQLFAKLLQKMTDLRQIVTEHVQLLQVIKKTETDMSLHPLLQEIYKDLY
Sequence of Retinoic acid receptor alpha (Homo sapiens) (P10276 whole entry, looked up, the tested form may be a part): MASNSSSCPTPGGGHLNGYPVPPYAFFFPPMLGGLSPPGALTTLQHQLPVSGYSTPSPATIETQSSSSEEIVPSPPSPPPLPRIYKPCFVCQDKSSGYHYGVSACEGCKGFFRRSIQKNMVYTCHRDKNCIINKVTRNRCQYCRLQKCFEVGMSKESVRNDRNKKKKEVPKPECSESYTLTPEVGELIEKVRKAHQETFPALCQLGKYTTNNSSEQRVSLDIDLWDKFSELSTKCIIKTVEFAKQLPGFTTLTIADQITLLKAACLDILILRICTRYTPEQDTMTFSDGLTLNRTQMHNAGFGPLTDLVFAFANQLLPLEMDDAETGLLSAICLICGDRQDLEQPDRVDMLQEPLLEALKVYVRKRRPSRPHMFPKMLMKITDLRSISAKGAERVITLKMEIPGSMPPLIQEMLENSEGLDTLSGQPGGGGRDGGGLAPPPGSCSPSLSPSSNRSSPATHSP
Sequence of human Retinoic Acid Receptor gamma (RARg), RARG (gene 5916) (P13631 whole entry, looked up, the tested form may be a part): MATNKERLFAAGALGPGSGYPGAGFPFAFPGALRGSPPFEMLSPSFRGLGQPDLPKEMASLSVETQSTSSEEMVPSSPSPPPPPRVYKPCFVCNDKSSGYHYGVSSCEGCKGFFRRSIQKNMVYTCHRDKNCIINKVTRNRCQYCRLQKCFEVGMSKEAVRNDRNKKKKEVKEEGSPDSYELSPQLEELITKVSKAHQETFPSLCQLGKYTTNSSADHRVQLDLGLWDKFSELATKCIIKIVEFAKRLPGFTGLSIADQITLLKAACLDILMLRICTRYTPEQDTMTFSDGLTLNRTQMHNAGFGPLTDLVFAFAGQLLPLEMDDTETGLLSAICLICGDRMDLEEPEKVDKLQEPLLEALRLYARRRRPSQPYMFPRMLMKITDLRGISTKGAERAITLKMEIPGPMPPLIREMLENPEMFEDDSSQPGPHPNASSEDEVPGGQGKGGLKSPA
Sequence of Myc proto-oncogene protein (Homo sapiens) (P01106 whole entry, looked up): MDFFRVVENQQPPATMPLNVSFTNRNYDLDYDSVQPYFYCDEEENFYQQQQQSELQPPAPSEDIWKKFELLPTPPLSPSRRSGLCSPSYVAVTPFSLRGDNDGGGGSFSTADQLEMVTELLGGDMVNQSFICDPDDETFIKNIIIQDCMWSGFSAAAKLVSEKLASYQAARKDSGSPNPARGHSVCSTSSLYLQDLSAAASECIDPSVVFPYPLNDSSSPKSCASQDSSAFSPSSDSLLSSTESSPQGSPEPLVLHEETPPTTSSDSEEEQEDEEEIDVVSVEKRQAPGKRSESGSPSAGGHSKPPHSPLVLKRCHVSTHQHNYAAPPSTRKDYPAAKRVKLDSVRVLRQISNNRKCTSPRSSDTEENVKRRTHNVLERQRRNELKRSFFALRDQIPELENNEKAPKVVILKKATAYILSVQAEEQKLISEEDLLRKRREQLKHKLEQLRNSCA

For `C=C(C)C1CC=C(C)C(=O)C1` (stereo not drawn), the call in [1], in assay [2], in assay [3], in assay [4], in assay [5] and in [6] was inactive. For the same molecule, the outcome in [7] and in assay [8] was inactive.

In the case of `CC(C)CCOC(=O)c1ccccc1`, the outcome in assay [1], in [2], in assay [3], in assay [4], in assay [9] and in [8] was inactive. Besides, the result in assay [10] was inactive.

As for `O=[N+]([O-])c1cccc(Cl)c1`, the outcome in assay [1], in [2], in assay [3], in assay [4], in assay [9] and in assay [11] was inactive.

Turning to `C=C(C)[C@H]1CC=C(C)C(=O)C1`, the outcome in assay [1], in assay [2], in assay [3], in assay [4], in assay [12] and in [13] was inactive. Besides, the outcome in [14], in assay [15], in assay [5], in assay [16] and in assay [8] was inactive. The AC50 in [7] is 68.7 µM (active).

For `COC(=O)c1ccc(C)cc1C1=NC(C)(C(C)C)C(=O)N1` (stereo not drawn) (tested in a mixture with another compound), the call in [1], in [2], in [3], in [4], in [9] and in assay [6] was inactive. Moreover, the call in assay [8] was inactive.

As for `CC1CC(O)CC(C)(C)C1` (stereo not drawn), the call in assay [1], in assay [2], in [3], in [4], in [9] and in assay [17] was inactive. The call in assay [6], in assay [8], in assay [11] and in [10] was inactive.

Consider `CSc1c(Cl)c(Cl)c(Cl)c(Cl)c1Cl`, for which the AC50 was 167 µM (active) in [1]; 48.4 µM (active) in assay [3]; 139 µM (active) in [4]; 6.23 µM (active) in assay [7]; 8.95 µM (active) in [8]. Further, the molecule was classed as inactive in assay [2], in assay [9], in assay [17] and in assay [11].

Regarding `CCCCCCC(C)(C)S`, the molecule was called inactive in [1], in assay [2], in assay [3], in [4], in [5] and in [6]. Also, the molecule was classed as inactive in assay [7], in assay [8], in [11] and in assay [10].

For `CCCCCCCCCCCC(=O)OCC(O)CO` (stereo not drawn), the call in assay [1], in [4], in assay [8] and in assay [11] was inactive. The AC50 in assay [2], in assay [3], in assay [5] and in [7] was 100 µM (active) in each case.

With `Brc1ccc(Br)c(Br)c1`, the molecule was called inactive in [1], in assay [2], in [3], in [9], in [6] and in assay [7]. For the same molecule, the result in assay [8], in assay [11] and in assay [18] was inactive.

`[O-]n1ccccc1=S.[O-]n1ccccc1=S.[Zn+2]`: the outcome in assay [1], in assay [3], in [9], in assay [5], in [19] and in assay [17] was inactive. Further, the molecule was called inactive in assay [6], in assay [7], in assay [10] and in [18]. The AC50 in assay [2] is 0.999 µM (active).

As for `C=Cc1ccc(C(C)(C)C)cc1`, the call in assay [1], in [2], in assay [3], in [19], in assay [8] and in assay [18] was inactive.

The values are drawn from PubChem BioAssay (EPA / NIEHS).
